Structures are written as SMILES. This is part of a sample that, as a whole, favours compounds with a hit. Of some 83,000 tested, about 20% had one in any assay.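 Step 1: grow cells in 96-well plates. Step 2: add test compound at a single concentration. Step 3: incubate 48 h. Step 4: record percent growth.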 A number with no mark means an inactive call. Calls of active or inactive are those of the source. Rule for the calls: active = growth percent below 10; inactive = the rest.

Some test systems named below: NCI-H23 lung; NCI-H226 lung; NCI-H322M lung; HOP-62 NSCLC; NCI-H460 lung; HOP-92 NSCLC; NCI-H522 lung; A549/ATCC NSCLC; 786-0 renal; COLO 205 colon.
Common to all, as to assay: NCI-60 one-dose screen, 48 h (100 = growth as untreated, 0 = no growth, -100 = all killed)
Holding throughout (settings): 10 µM unless noted

Regarding `C=CCSC1=NC2C(N(CC)C(=O)N2CC)N1/N=C/C=C/c1ccccc1OC` (stereo not given), the growth with NCI-H23 lung is 84%; in the experiment on NCI-H226 lung it was 78.3%; with NCI-H322M lung, 102%; with HOP-62 NSCLC, 80.7%; in the experiment with NCI-H460 lung, 84.3%; in the experiment with HOP-92 NSCLC it was 68.4%. In addition, the growth is 57.2% in the experiment on NCI-H522 lung, 69.8% in the experiment on A549/ATCC NSCLC, 98.5% in the experiment on 786-0 renal and 83.1% in the experiment on COLO 205 colon.
Turning to `CC(=O)Nc1nc(C)c(-c2csc(Nc3ccccc3)n2)s1`, the growth with NCI-H23 lung is 35.2%; in the experiment with NCI-H226 lung, 19.4%; in the experiment on NCI-H322M lung, 27.6%; in the experiment with HOP-62 NSCLC it was 42.8%; in the experiment on NCI-H460 lung it was 21.8%; in the experiment on HOP-92 NSCLC, 24.6%. In addition, the growth was 9.26% (active) in the experiment on NCI-H522 lung, 44.3% in the experiment with A549/ATCC NSCLC, 25.7% in the experiment on 786-0 renal and 38% in the experiment with COLO 205 colon.
Regarding `O=c1c2cc(-c3ccc(F)cc3F)ccc2n(O)c(=O)n1-c1cccc(C(F)(F)F)c1`, the growth with NCI-H23 lung was -2.77% (active); in the experiment on NCI-H226 lung it was 14.3%; in the experiment with NCI-H322M lung it was 5.99% (active); in the experiment on HOP-62 NSCLC, -9.23% (active); in the experiment on NCI-H460 lung, 6.68% (active); in the experiment on HOP-92 NSCLC it was -30% (active). The growth in the experiment with NCI-H522 lung was -14.2% (active); in the experiment on A549/ATCC NSCLC it was 6.74% (active); in the experiment on 786-0 renal, 30.9%; with COLO 205 colon, 73.9%.
`O=C1Nc2cc(Cl)ccc2/C1=C\c1ccc(OCc2ccccc2)cc1`: the growth was 94.3% in the experiment on NCI-H23 lung; 92.9% in the experiment on NCI-H226 lung; 99.5% with NCI-H322M lung; 96.2% in the experiment with HOP-62 NSCLC; 104% in the experiment with NCI-H460 lung; 109% with HOP-92 NSCLC. Moreover, the growth in the experiment on NCI-H522 lung was 99.8%; with A549/ATCC NSCLC, 105%; with 786-0 renal it was 105%; in the experiment on COLO 205 colon, 110%.
As to `O=C(/C=C/Nc1ccc(S(=O)(=O)Nc2ncccn2)cc1)c1ccc(N=Cc2c(O)[nH]c3ccccc23)cc1`, the growth is 96.5% in the experiment with NCI-H23 lung; 107% in the experiment with NCI-H226 lung; 114% in the experiment with NCI-H322M lung; 108% in the experiment on HOP-62 NSCLC; 105% in the experiment with NCI-H460 lung; 93.6% in the experiment with HOP-92 NSCLC. Besides, the growth in the experiment on NCI-H522 lung was 98.7%; with A549/ATCC NSCLC it was 102%; with 786-0 renal it was 96.2%; with COLO 205 colon, 117%.
Regarding `C=C(C)[C@@H]1CC[C@]2(COP(=O)(OCC)OCC)CC[C@]3(C)[C@H](CC[C@@H]4[C@@]5(C)CC[C@H](OP(=O)(OCC)OCC)C(C)(C)[C@@H]5CC[C@]43C)[C@@H]12`, the growth was 13.5% in the experiment on NCI-H23 lung; 28.3% in the experiment on NCI-H226 lung; 59.6% in the experiment on NCI-H322M lung; 63.5% with HOP-62 NSCLC; 22.3% in the experiment on NCI-H460 lung; 42.2% in the experiment with HOP-92 NSCLC. Further, the growth in the experiment on NCI-H522 lung is 35.5%; in the experiment with A549/ATCC NSCLC, 28.4%; in the experiment with 786-0 renal it was 72.8%; in the experiment on COLO 205 colon, 44.2%.
As to `CCCc1cc2cc(-n3nc(CC)c4c3CC(C)(C)CC4=O)cc(NC3CCC(O)CC3)c2c(=O)[nH]1` (stereo not given), the growth is 18.3% with NCI-H23 lung; 13.9% in the experiment on NCI-H226 lung; 35.1% in the experiment on NCI-H322M lung; 15.4% in the experiment on HOP-62 NSCLC; -12.1% (active) with NCI-H460 lung; -1.33% (active) with HOP-92 NSCLC. The growth with NCI-H522 lung is 17.7%; with A549/ATCC NSCLC, 25%; in the experiment with 786-0 renal it was -12.4% (active); in the experiment with COLO 205 colon it was 8.47% (active).
`O=c1nc(Nc2ccc([N+](=O)[O-])cc2O)sc2ccccc12`: the growth is 40.4% with NCI-H23 lung; 57.2% with NCI-H226 lung; 51.4% in the experiment with NCI-H322M lung; 47% in the experiment with HOP-62 NSCLC; 22.1% in the experiment on NCI-H460 lung; -0.0775% (active) in the experiment with HOP-92 NSCLC. The growth in the experiment on NCI-H522 lung was 14.2%; in the experiment with A549/ATCC NSCLC, 41.7%; in the experiment with 786-0 renal it was 37.7%; in the experiment on COLO 205 colon, 96.5%.
Take `CN1CCN(c2ccc(C(=O)/C=C/c3cc(F)cc(C(F)(F)F)c3)cc2)CC1`: the growth is 72% with NCI-H23 lung; 61.8% with NCI-H226 lung; 78.9% in the experiment on NCI-H322M lung; 93.1% with HOP-62 NSCLC; 80.2% in the experiment with NCI-H460 lung; 40.6% in the experiment with HOP-92 NSCLC. The growth in the experiment on NCI-H522 lung is 83.4%; in the experiment with A549/ATCC NSCLC, 66.2%; in the experiment with 786-0 renal, 89.7%; with COLO 205 colon, 100%.
Turning to `COc1cc(C(=O)c2cc(C(C)=O)c3cccc(C)n23)cc(OC)c1OC`, the growth with NCI-H23 lung is 59.7%; in the experiment on NCI-H226 lung, 51.6%; with NCI-H322M lung, 69.2%; in the experiment with HOP-62 NSCLC, 36.7%; in the experiment with NCI-H460 lung, 16.1%; in the experiment on HOP-92 NSCLC, 33.5%. Besides, the growth with NCI-H522 lung was 19.3%; with A549/ATCC NSCLC, 50.2%; in the experiment with 786-0 renal, 47.1%; with COLO 205 colon, 11%.
Regarding `O=C1Nc2ccc(F)cc2/C1=C\C(=O)c1ccc(NS(=O)(=O)c2ccccc2)cc1`, the growth with NCI-H23 lung is 84.3%; with NCI-H226 lung, 95.6%; in the experiment with NCI-H322M lung, 93.8%; in the experiment on HOP-62 NSCLC, 103%; in the experiment on NCI-H460 lung it was 101%; in the experiment on HOP-92 NSCLC it was 82.7%. The growth was 70.2% in the experiment with NCI-H522 lung, 97.4% in the experiment with A549/ATCC NSCLC, 98.6% in the experiment with 786-0 renal and 113% in the experiment with COLO 205 colon.
Consider `O=C(N/N=C/c1cc2ccccc2nc1Cl)c1cc(-c2nc3ccccc3[nH]2)nc2ccccc12`, for which the growth in the experiment on NCI-H23 lung was 96.2%; in the experiment on NCI-H226 lung, 100%; in the experiment on NCI-H322M lung it was 99.9%; in the experiment with HOP-62 NSCLC it was 97.9%; in the experiment with NCI-H460 lung it was 104%; in the experiment on HOP-92 NSCLC it was 72.4%. Further, the growth is 83.6% in the experiment on NCI-H522 lung, 95.1% in the experiment with A549/ATCC NSCLC, 85.3% with 786-0 renal and 98.3% with COLO 205 colon.
`CC[C@H](CC[C@@H](C)[C@H]1CC[C@H]2[C@@H]3CC(=O)C4=CC(=O)/C(=C/c5ccc([N+](=O)[O-])cc5)C[C@]4(C)[C@H]3CC[C@]12C)C(C)C`: the growth in the experiment on NCI-H23 lung was 103%; in the experiment on NCI-H226 lung it was 103%; in the experiment on NCI-H322M lung, 103%; with HOP-62 NSCLC, 104%; in the experiment on NCI-H460 lung, 106%; in the experiment with HOP-92 NSCLC it was 114%. Further, the growth was 97.4% in the experiment on NCI-H522 lung, 99% in the experiment with A549/ATCC NSCLC, 99% in the experiment with 786-0 renal and 118% in the experiment with COLO 205 colon.
On to `C#C[C@]1(O)CC[C@H]2[C@@H]3CC=C4c5sc(Nc6ncccc6C)nc5CC[C@]4(C)[C@H]3CC[C@@]21C`, for which the growth in the experiment on NCI-H23 lung is 9.38% (active); in the experiment on NCI-H226 lung, 23.4%; in the experiment with NCI-H322M lung it was 32.8%; in the experiment with HOP-62 NSCLC, 11.9%; in the experiment on NCI-H460 lung, 0.476% (active); in the experiment with HOP-92 NSCLC, 20.5%. Further, the growth is 25.9% with NCI-H522 lung, 21.8% in the experiment on A549/ATCC NSCLC, -56.2% (active) in the experiment with 786-0 renal and 34.8% in the experiment with COLO 205 colon.
Consider `CCCC[n+]1ccc(SCC(=O)n2ccc3ccccc32)c2ccccc21`, for which the growth in the experiment with NCI-H23 lung is 74.5%; in the experiment on NCI-H226 lung it was 71.1%; with NCI-H322M lung, 96.4%; in the experiment on HOP-62 NSCLC, 103%; in the experiment on NCI-H460 lung it was 97.8%; in the experiment with HOP-92 NSCLC, 138%. Moreover, the growth is 83.2% with NCI-H522 lung, 87.5% in the experiment with A549/ATCC NSCLC, 106% in the experiment on 786-0 renal and 99.8% in the experiment with COLO 205 colon.
On to `COc1ccc(NC(=O)CCCCCCNC(=O)C(O)(O)C(F)(F)F)cc1`, for which the growth with NCI-H23 lung was 53.2%; with NCI-H226 lung it was 84.1%; in the experiment with NCI-H322M lung, 66.1%; with HOP-62 NSCLC it was 28.3%; in the experiment with NCI-H460 lung, 40.2%; in the experiment with HOP-92 NSCLC, 28.5%. Besides, the growth in the experiment on NCI-H522 lung is 0.885% (active); in the experiment on A549/ATCC NSCLC, 46.3%; in the experiment on 786-0 renal, 52.9%; with COLO 205 colon, 9.56% (active).

(Values after PubChem BioAssay (NCI).)
